Records with an inconclusive call do not appear. Unmarked numbers belong to inactive results. The call rests on the fitted dose curve; in most records, active means well fitted curve in the direction sought with a large enough effect; inconclusive means small, poorly fitted or top-dose-only effect, or another doubt; inactive means no such curve, though single readings can be large or run the other way.

A short description of the assay: qHTS Assay for Rab9 Promoter Activators: Hit Validation Using Renilla Luciferase Read-Out. Further: % of control where 0% means no effect. The note with it: Huh7 NPC1 promoter Renilla luciferase reporter, 24 h; series mostly up to 76.9 µM; activation (negative = inhibition): at the top concentration. An excerpt: Niemann Pick Type C (NPC) is a rare neurodegenerative lipidosis that is characterized by lipid storage in the endosomal/lysosomal system. Treatment modalities for this devastating disease are currently non-existent due to the severe obstacles associated with accessing the central nervous system with proteins or genes. The majority of mutations causing NPC disease are missense mutations that are distributed throughout the length of the NPC1 protein, with the most prevalent being the I1061T allele. Although NPC1 mutant proteins may be functional, they are typically trapped in the ER due to misfolding. […] We have developed and optimized a cell based renilla luciferase reporter assay in 1536 well format for the identification of up-regulators of the mutant NPC1 promoter. This assay presents data on the validation of hits from the primary screen, which used a firefly luciferase read-out. NIH Chemical Genomics Center [NCGC] NIH Molecular Libraries Probe Production centers Network [MLPCN] MLPCN Grant: MH089375 Assay Submitter (PI): Yiannis A. Ioannou
Huh7 cells stably expressing NPC promoter-luciferase will be seeded at 1,500 cells/well in 5 uL in 1,536-well white opaque plates with 23 nL/well of compound in DMSO solution. The assay plates will be incubated at 37 deg C for 24 hours, after which 3 uL/well BriteLite plus luciferase detection reagent mixture (Perkin Elmer) will be added. Luminescence signal will be measured in a ViewLux plate reader (Perkin Elmer) after a 10 minute incubation at the room temperature.
In the case of `CCC(=NCc1cccnc1)c1c(O)n(-c2ccccc2)c(=O)[nH]c1=O`, the “activation (negative = inhibition)” value was -4.03%.

Take `Cc1cccn2c(NCC3CCCO3)c(C(C)C)nc12` (stereo not given): the “activation (negative = inhibition)” value is 3.86%.

For the compound `CN1CCc2cc3c(c4c2C1Cc1ccccc1-4)OCO3` (stereo not given), the “activation (negative = inhibition)” value is -31.1%.

In the case of `O=C1c2ccccc2C(=O)N1Cc1nc2ccccc2c(=O)n1-c1cccnc1`, the “activation (negative = inhibition)” value is 2.07%.

On to `COc1cccc(CCNCc2ccc(SC)cc2)c1`, for which the “activation (negative = inhibition)” value is 5.03%.

The values above are taken from PubChem BioAssay AID624117 (National Center for Advancing Translational Sciences (NCATS), 2012).
